Most compounds without a hit are left out; they make up all but 8% or so of the library.
MARV entry inh: qHTS for inhibitors of binding or entry into cells for Marburg Virus; Marburg virus pseudotyped entry inhibition, cell reporter; 300,000 compounds, 1.8% hits; Potency, µM (doses to about 37.8 µM), for inactives: at the highest dose activity change, negative = inhibition, usual class: inhibitors; calls by dose curve; tested in HEK293 cells; also: potency is read from the fitted curve at half-maximal effect; % is scaled to controls: 0 for no effect and ±100 for the full control effect
FMDV antiviral: High Throughput Screening for Foot and Mouth Disease Virus Antivirals; Potency, µM (highest dose often 57.9 µM), without a hit: top-dose activity change, negative = inhibition, actives largely listed as inhibitors; 410,000 compounds, 1.2% hits; FMDV antiviral cell-based qHTS; AID 1159524, 2015; calls by dose curve; tested in HEK293T cells; also: read-out not given here; potency is read from the fitted curve at half-maximal effect; % is scaled to controls: 0 for no effect and ±100 for the full control effect; nearly all actives have a fitted effect of over 45% in size
SARS PLP yeast: qHTS of Yeast-based Assay for SARS-CoV PLP; S. cerevisiae expressing SARS-CoV PLpro, growth rescue; Potency, µM (titrated, usually from 32.9 µM), inactives show top-dose activity, positive = growth rescue, most hits filed as activators; 330,000 compounds, 0.19% hits; calls by dose curve; also: potency is read from the fitted curve at half-maximal effect; 0% is about no effect; nearly all actives have a fitted effect of over 55% in size
LASV entry inh: qHTS for Inhibitors of binding or entry into cells for Lassa Virus; 300,000 compounds, 1.2% hits; AID 540256, 2011; Potency, µM (top dose mostly 37.9 µM), for the others: at the top dose activity change, negative = inhibition, actives largely listed as inhibitors; Lassa virus pseudotype entry inhibition, cell reporter; calls by dose curve; tested in HEK293 cells; also: potency is read from the fitted curve at half-maximal effect; % is scaled to controls: 0 for no effect and ±100 for the full control effect; nearly all actives have a fitted effect of over 50% in size
HCMV antiviral: qHTS Assay for inhibitors of the human cytomegalovirus (HCMV); HFF cells, HCMV-luciferase reporter, 72 h; active compounds read low; 410,000 compounds, 4.5% hits; activity change, negative = inhibition, % at 57.5 µM; in the data active = activity change below about -60%; inconclusive = no clear call, values can overlap the other calls; inactive = above about -39%; also: % is scaled to controls: 0 for no effect and ±100 for the full control effect
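Screen run at 2 compound doses on HFFs infected with reporter HCMV, MOI 1 PFU/cell. Luciferase activity from cell lysates at 72 h post infection gave inhibition relative to buffer-only and Salinomycin wells.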
HCV inhibitor: qHTS Assay for Inhibitors of Hepatitis C Virus (HCV). Huh7.5.1 HCVcc-Cre infection, luciferase reporter, 44 h. Potency, µM (titrated, usually from 41.8 µM), for the others: at the top dose activity change, negative = inhibition, usual class: inhibitors. 340,000 compounds, 3.4% hits. AID 651820, 2012; active = well fitted inhibition curve with a large enough effect; inconclusive = small, poorly fitted or top-dose-only effect, or another doubt; inactive = no such curve, though single readings can be large or run the other way; also: potency is read from the fitted curve at half-maximal effect; % is scaled to controls: 0 for no effect and ±100 for the full control effect
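Whole-lifecycle infectious HCVcc-Cre system; cells 1,000/well, compound then virus (~0.5 moi) added 4 h after plating, 44 h culture. Luciferase read 15 sec following 15 min substrate incubation, room temp.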
Numbers without * were called inactive; ? = inconclusive; · = not tested or not shown; [ ] = remark or other dose.

SMILES	MARV entry inh	FMDV antiviral	SARS PLP yeast	LASV entry inh	HCMV antiviral	HCV inhibitor
CN(C)C1C(=O)C(C(N)=O)C(=O)C2(O)C(=O)C3C(=O)c4c(O)cccc4C(C)(O)C3C(O)C12 (stereo not given)	?	·	·	-8%	·	·
CCC(Sc1nc(C)cc(C)n1)C(=O)Nc1cc(C)on1 (stereo not given)	5%[46.1 µM]	-6%	1%	-3%[46.1 µM]	?	-8%
O=C1N/C(=C\c2nc3ccccc3s2)c2ccccc21	·	·	8%	·	·	·
CCOC(=O)c1ccccc1NC(=O)N1CCN(Cc2cc(=O)n3nc(-c4ccccc4)sc3n2)CC1	·	-9%	·	10%[46.1 µM]	5	·
COc1ccc(NC(=O)CC2Oc3ccc(C)cc3NC2=O)cc1Cl (stereo not given)	-9%[46.1 µM]	-3%	·	·	-13	·
Cc1csc2ncnc(NC3CCN(Cc4ccccc4)CC3)c12	10µM*	-22%	0%	-22%[46.1 µM]	?	1.8µM*
O=C(Nc1ccc(Br)cc1F)c1ncoc1-c1ccco1	·	-22%	·	4%[46.1 µM]	10	·
COC(=O)C1=C(C)N(Cc2ccccc2C(F)(F)F)C(=NCc2ccc(C(F)(F)F)cc2)NC1c1cccc(Cl)c1 (stereo not given)	·	·	·	·	-26	·
Cc1c(C(=O)N2CCC(C)CC2)c(S(=O)(=O)N2CCN(c3ccc(Cl)cc3)CC2)c(C)n1C	·	-7%	·	-11%[46.1 µM]	23	·
CC1(C)SC(=S)N(/N=C/c2ccccc2)C1N(O)C(=O)Nc1ccc([N+](=O)[O-])cc1 (stereo not given)	18µM*	4%	-7%	0%	-26	?
CC1(C)OC(=O)N(c2ccccc2)C12C=Cc1cc(Br)ccc1O2 (stereo not given)	18µM*	?	-8%	-11%	?	?
CCOC(=O)/C(=C\c1ccccc1)C(=O)c1cc(C(C)=O)c(Nc2ccccc2)s1	?	14µM*	2%	?	-105*	7.1µM*
O=C1C=CC(=O)N1c1ccccc1N1C(=O)C=CC1=O	?	?	·	11µM*	0	?
Cc1scc(C(=O)N/N=C/c2ccco2)c1C	4%	44%	11%	-2%	13	1%
Cc1nn(-c2ccccc2)c2nc(N)c(C#N)c(-c3ccc(O)c(O)c3)c12	?	-21%	0%	?	-62*	11µM*
COCC(=O)Nc1cc(C(=O)N2CCc3ccccc3C2)c2c(c1)nc(-c1ccncc1)n2C	·	-13%	·	·	·	·
C=C1C(=O)C=C[C@]2(C)C[C@@H]3OC(=O)[C@](C)(O)[C@H]3C[C@@H]12	·	28µM*	-6%	·	-98*	?
C/C(=N\NC(=O)c1ccc(Cn2cc(Br)cn2)o1)c1cccc(NC(=O)C(C)(C)C)c1	?	-9%	10%	14%	?	12%
CCOc1ccc(/C=C2\SC(=S)N(CCCC(=O)NCCCN3CCOCC3)C2=O)cc1	?	11µM*	1%	?	-95*	-16%
CCOc1ccc(NC(=O)[C@@H](c2ccccc2)N2Cc3ccccc3C2=O)cc1	3%[46.1 µM]	6%	·	26%[46.1 µM]	-4	·
Cc1ccc(CNC(=O)c2ccc(N3CCc4ccccc43)c([N+](=O)[O-])c2)cc1	?	6%	-15%	?	?	6.3µM*
CCOc1ccc(CCNC(=O)c2ccc3c(c2)N(Cc2ccccc2)C(=O)c2ccccc2S3=O)cc1OCC (stereo not given)	?	-28%	·	?	-32	·
COCCn1c(-c2ccc(SC)cc2)nc2c1c(=O)[nH]c(=O)n2CC(C)C	-10%[46.1 µM]	24%	1%	?	31	-9%
O=C(NC1CCCCC1)NC12CC3CC(CC(C3)C1)C2	8%	17%	2%	-30%	31	2%
Cc1ccc(C(=O)N2CCCCC2)cc1NC1=C(Cl)C(=O)N(Cc2ccccc2)C1=O	·	?	-6%	·	-66*	?
SMILES	MARV entry inh	FMDV antiviral	SARS PLP yeast	LASV entry inh	HCMV antiviral	HCV inhibitor
Cc1cc[n+](CC(=O)c2ccc(NC(=O)c3ccccc3)cc2)c2ccccc12	·	?	1%	·	-97*	-12%
COc1ccc(OC)c(NC(=O)c2cc(-c3c(C)cc(C)cc3O)n[nH]2)c1	·	-24%	2%	·	9	10µM*
C=CCC[C@@H](Cc1ccc(F)cc1)C(=O)OC[C@@H]1CCCN1C(=O)[C@H](CC=C)CC(=O)N[C@H](CO)Cc1ccccc1	·	?	-3%	·	42	10µM*
COc1cc2c(cc1OC)[C@@H]1O[C@](c3ccsc3)(C2)Oc2c1c(=O)oc1ccc(F)cc21	28%[14.2 µM]	·	·	·	·	·
CCOC(=O)C1=C[C@@H](C(C)(C)C)N(S(=O)(=O)c2ccc(C)cc2)[C@H]1c1ccccc1Cl	·	?	·	·	-26	·
COc1ccc(C2=NN(C)C(=NCc3ccccc3)SC2)cc1	1%	19%	2%	0%	-13	7.9µM*
CCCCCCCC=CC1=CC2(C)CC1(C)C(CCCCCCC)CC2=O (stereo not given)	17%[14.2 µM]	·	·	·	·	·
O=C(NC1CCN(Cc2ccccc2)CC1)c1ccc(Cn2c(=O)c3ccccc3n(Cc3ccc(F)cc3)c2=O)cc1	?	0%	·	?	11	·
O=C(NC1CCCCC1)c1ccc([N+](=O)[O-])o1	?	-14%	1%	?	·	-12%
C=C1N(S(=O)(=O)C(F)(F)F)CC[C@@]12c1ccccc1N(C)[C@@H]2c1cn(C)c2ccccc12	·	·	·	·	6	·
Cc1oc2ccc(O)c(CN(C)Cc3ccccc3)c2c1C(=O)Nc1ccccc1	?	-25%	·	?	-81*	·
COc1ccc(-c2nc3cnc(Nc4cccc(OC)c4)nc3n(C)c2=O)cc1	·	-8%	·	·	·	·
CCc1cc(CC)c(/C=N/NC(N)=O)c(CC)c1	·	-14%	-2%	·	-24	11µM*
FC(F)(F)c1ccccc1NC(=S)Nc1cccc(Cl)c1	22%[46.1 µM]	-12%	-1%	6%	-76*	24%
CCOc1ccc(NC(=O)CC2C(=O)N(c3ccc(F)cc3)C(=O)N2CCc2sccc2C)cc1 (stereo not given)	?	-13%	·	?	-6	·
CC(=O)c1cccc(-n2nnnc2SCC(=O)Nc2ccccc2N2CCCCC2)c1	11µM*	?	1%	?	-28	14µM*
COc1cccc(Nc2sc(C(=O)c3ccc(Cl)cc3)c(N)c2C(=O)NCc2ccc(C)cc2)c1	·	?	·	?	-80*	·
CCOC(=O)c1c(-c2ccccc2)csc1NC(=O)c1nn(CC)cc1Br	10µM*	·	13%	?	11	?
Cc1cccc(N2CCN(C(=O)COc3ccc4c(C)cc(=O)oc4c3C)CC2)c1C	?	?	-8%	?	-34	10µM*
FC(F)(F)c1cc(CCN2CCNC[C@@H]2c2ccccc2)cc(C(F)(F)F)c1	·	-12%	-11%	·	4	?

Compound activity deposited in PubChem by National Center for Advancing Translational Sciences (NCATS).
